Hit rate of the full screen: of about 5,500 compounds, about 2,000 (36%) were called active. Another 18% or so got no clear call; they are omitted. No stated cut-off is given here; in the data, active means normalized growth mostly below about 0.91 (no sharp cut-off); inconclusive means no clear call, values can overlap the other calls; inactive means mostly above about 0.92. The list shows a part of the results.
Experiment: chemical genetic growth profiling, strain panel (AID 1159580);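 further: tested at 20 µM; growth read once vehicle control cultures reached saturation at 30 °C; 1 = growth at the plate median or of vehicle wells; lower values mean less growth of the strain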
Settings: S. cerevisiae deletion strains, growth OD

Measured: normalized growth

CCCN1CCC[C@@H]2Cc3[nH]ncc3C[C@H]21
inactive: locus YAL013W, strain DEP1, hits give low values 0.989 | locus YAL040C, strain CLN3, hits give low values 1.02 | locus YCL061C, strain MRC1 (second series), hits give low values 1 | locus YDR363W, strain ESC2, hits give low values 1.01 | locus YER002W, strain NOP16, hits give low values 1.01 | locus YMR263W, strain SAP30, hits give low values 0.994 | locus YMR307W, strain GAS1, hits give low values 0.985 | locus YNL128W, strain TEP1, hits give low values 1.02 | locus YNL175C, strain NOP13, hits give low values 1 | locus YNL197C, strain WHI3, hits give low values 1.02 | locus YNL224C, strain SQS1, hits give low values 1.01 | locus YNL322C, strain KRE1, hits give low values 1.01 | locus YOR083W, strain WHI5 (second series), hits give low values 1.02

O=C(Oc1ccc2ccccc2c1C1SCCS1)c1ccc([N+](=O)[O-])o1
active: locus YHR030C, strain SLT2, hits give low values 0.698 | locus YLR113W, strain HOG1, hits give low values 0.702 | locus YPL256C, strain CLN2, hits give low values 0.807
inactive: locus YAR019C, strain CDC15, hits give low values 0.952 | locus YBL105C, strain PKC1, hits give low values 0.958 | locus YBR135W, strain CKS1, hits give low values 0.966 | locus YBR136W, strain MEC1, hits give low values 0.957 | locus YBR160W, strain CDC28, hits give low values 0.947 | locus YDL017W, strain CDC7, hits give low values 0.958 | locus YDL028C, strain MPS1, hits give low values 0.942 | locus YDL101C, strain DUN1, hits give low values 0.943 | locus YDL108W, strain KIN28, hits give low values 0.955 | locus YDL132W, strain cdc53, hits give low values 0.973 | locus YDL214C, strain PRR2, hits give low values 0.912 | locus YDR052C, strain DBF4, hits give low values 0.973 | locus YDR054C, strain cdc34, hits give low values 0.97 | locus YDR226W, strain ADK1, hits give low values 0.933 | locus YDR477W, strain SNF1, hits give low values 0.901 | locus YER123W, strain YCK3, hits give low values 0.907 | locus YER133W, strain GLC7, hits give low values 0.953 | locus YFL009W, strain cdc4, hits give low values 0.964 | locus YFL029C, strain CAK1, hits give low values 0.948 | locus YFR003C, strain YPI1, hits give low values 0.957 | locus YFR019W, strain FAB1, hits give low values 0.923 | locus YFR028C, strain CDC14, hits give low values 0.946 | locus YGR040W, strain KSS1, hits give low values 0.919 | locus YGR052W, strain FMP48, hits give low values 0.966 | locus YGR092W, strain DBF2, hits give low values 0.86 | locus YHR079C, strain IRE1, hits give low values 0.89 | locus YHR082C, strain KSP1, hits give low values 0.936 | locus YHR205W, strain SCH9, hits give low values 0.768 | locus YIL147C, strain SLN1, hits give low values 0.93 | locus YJL095W, strain BCK1, hits give low values 0.855 | locus YJL128C, strain PBS2, hits give low values 0.842 | locus YJL157C, strain FAR1, hits give low values 0.92 | locus YJR016C, strain ILV3, hits give low values 0.958 | locus YJR066W, strain TOR1 (second series), hits give low values 0.919 | locus YJR066W, strain TOR1, hits give low values 0.879 | locus YKL048C, strain ELM1, hits give low values 0.925 | locus YKL067W, strain YNK1, hits give low values 0.909 | locus YKL101W, strain HSL1, hits give low values 0.894 | locus YKL193C, strain SDS22, hits give low values 0.952 | locus YKL203C, strain TOR2, hits give low values 1.02 | locus YLR133W, strain CKI1, hits give low values 0.919 | locus YLR403W, strain SFP1, hits give low values 0.919 | locus YML070W, strain DAK1, hits give low values 0.907 | locus YMR001C, strain CDC5, hits give low values 0.94 | locus YMR205C, strain PFK2 (second series), hits give low values 0.938 | locus YMR277W, strain FCP1, hits give low values 0.937 | locus YNL006W, strain LST8, hits give low values 0.955 | locus YNL020C, strain ARK1, hits give low values 0.917 | locus YNL161W, strain CBK1, hits give low values 0.957 | locus YNL183C, strain NPR1, hits give low values 0.951 | locus YNL207W, strain RIO2, hits give low values 0.963 | locus YNL222W, strain SSU72, hits give low values 0.939 | locus YNL307C, strain MCK1 (second series), hits give low values 0.901 | locus YOL078W, strain AVO1, hits give low values 0.962 | locus YOL136C, strain PFK27, hits give low values 0.886 | locus YOR061W, strain CKA2, hits give low values 0.921 | locus YOR119C, strain RIO1, hits give low values 0.973 | locus YOR231W, strain MKK1, hits give low values 0.878 | locus YOR329C, strain SCD5, hits give low values 0.957 | locus YPL031C, strain PHO85, hits give low values 0.917 | locus YPL153C, strain RAD53, hits give low values 0.909 | locus YPL204W, strain HRR25, hits give low values 0.906 | locus YPL209C, strain IPL1, hits give low values 0.964 | locus YPR025C, strain CCL1, hits give low values 0.961 | locus YPR106W, strain ISR1, hits give low values 0.939 | locus YPR111W, strain DBF20, hits give low values 0.913 | strain NNK1, hits give low values 0.941 | strain TSCII, hits give low values 0.954

Reference: PubChem BioAssay AID1159580 (chemical genetic matrix, 2015)
